These results are taken from PubChem BioAssay AID492998 (Southern Research Specialized Biocontainment Screening …, 2010).

Each structure is given as a SMILES string. Out of some 2,300 compounds screened, about 550 (24%) were called active. How the calls were made is not given here. Not all results are given here. Entries that show only a call come without a potency. Potency and affinity values are given separately.

This assay is described as follows: Vero E6 cell cytotoxicity, dose response, cytotoxicity control for non-replicating M. tuberculosis project, secondary assay (AID 492998). The settings on record: series mostly up to 20 µM.
For the molecule `CC1CCC/C(=C\Nc2ccc(C(=O)O)c(O)c2)C1=O` (stereo unspecified), the result was inactive.
The result for `Oc1ccccc1Nc1nc(NCC2CCCO2)c2ccccc2n1` (stereo unspecified) reads “inactive”.
The result for `CCSc1nsc(NC(=O)Nc2ccc(F)cc2F)n1` reads “inactive”.
The result for `Clc1ccc(OCCCCN2CCc3ccccc3C2)cc1` reads “inactive”; that for `COc1ccc(CCNc2cc(-c3ccccc3)nc3ncnn23)cc1`, “inactive”; that for `COc1ccc(CC(=O)Nc2nccs2)cc1OC`, “inactive”.
`CCOC(=O)Cn1c(C)c(Br)c(=O)c2cccc(C)c21`: the molecule was classed as inactive.
The result for `FC(F)(F)c1nc(SCc2ccc(Cl)cc2Cl)n[nH]1` reads “inactive”; that for `CC1CCCN(CCC(=O)c2ccc(Br)cc2)C1` (stereo unspecified), “inactive”; that for `CNc1nnc(Sc2ncccc2[N+](=O)[O-])s1`, “inactive”.
The result for `CN(CC(=O)Nc1ccc(C#N)cc1)Cc1ccc(Cl)c(Cl)c1` reads “inactive”.
For the molecule `COC(=O)COc1ccc2c(=O)c(Oc3ccccc3)c(C)oc2c1`, the outcome was inactive.
Take `Cc1ccc(C(=O)N/N=C/c2cccc3ccccc23)cn1`: the molecule was classed as inactive.
To `Cc1nn(C)cc1/C=N/NC(=O)c1sc2ccccc2c1Cl` belongs “inactive”.
The result for `Cc1[nH]nc2c1C(c1ccc(OC(=O)c3ccco3)cc1)C(C#N)=C(N)O2` (stereo unspecified) reads “inactive”; that for `CCC(=O)c1ccc(OCC(=O)OCC(=O)N2CCc3ccccc3C2)cc1`, “inactive”.
Turning to `O=C1NC(=O)C(=Cc2ccc(Oc3ccc([N+](=O)[O-])cc3)cc2)C(=O)N1`, the call was inactive.
The result for `COc1ccc(/C(=N/O)C(C)(C)NO)cc1` reads “inactive”; that for `CO/N=C/CC(=O)c1ccc(OC)cc1`, “inactive”.
The result for `C/C(=N/Nc1ccnc2cc(Cl)ccc12)c1ccc(N)cc1` reads “inactive”; that for `CCC(C)(C)c1ccc(OCC(=O)Nc2ccncc2)cc1`, “inactive”.
`O=C(Nc1nnc(-c2ccc(Cl)cc2)o1)c1cccc(N2C(=O)CCC2=O)c1`: the outcome was inactive.
As for `O=C(Nc1nnc(-c2ccc(Cl)cc2)o1)C1=COCCO1`, the molecule was classed as inactive.
The result for `O=C(Nc1nnc(-c2ccc(Cl)cc2)o1)c1nc2ccccc2s1` reads “inactive”; that for `O=C(COc1ccccc1)Nc1nnc(-c2ccc(Cl)cc2)o1`, “inactive”; that for `COC(=O)COc1cccc(/C=N/NC(=O)CCSc2ccccc2)c1`, “inactive”.
To `Cc1ccc(-c2cc(C(F)(F)F)n3nc(C(=O)NCCCn4ccnc4)cc3n2)cc1C` belongs “inactive”.
To `CCc1cc2c(=O)n(C(C)C(=O)OC3CCCCC3)cnc2s1` (stereo unspecified) belongs “inactive”; to `CCCCn1c(O)c(/C=C2/C=CC=N2)c(=O)[nH]c1=O`, “inactive”; to `N=C1/C(=C\c2coc3ccccc3c2=O)C(=O)N=C2SC=CN12`, “inactive”.
Take `CCOC(=O)C1CCN(c2nc3cc(OC)ccc3cc2C#N)CC1`: the result was inactive.
The result for `COC(=O)c1cccc(NC(=O)COc2cccc([N+](=O)[O-])c2)c1` reads “inactive”.
The result for `O=C(NNC1CC(=O)N(c2ccccc2)C1=O)c1ccco1` (stereo unspecified) reads “inactive”.
To `COC(=O)c1ccc(Cn2cc(C(F)(F)F)cc([N+](=O)[O-])c2=O)cc1` belongs “inactive”; to `O=C(CC1CCCCC1)NCc1ccccc1`, “inactive”.
`Cc1nnc(N/N=C/c2ccc(-c3ccccc3F)o2)n1N`: the outcome was inactive.
To `COC(=O)CCn1c(C)cc(C(=O)COc2ccccc2C(N)=O)c1C` belongs “inactive”.
The result for `Clc1ccc2c(N3CCCC3)ccnc2c1` reads “inactive”.
As to `Fc1ccc(-c2nn(-c3ccccc3)cc2CNCc2ccccc2)cc1`, the call was inactive.
The result for `O=c1oc(-c2cccs2)nc2c1cnn2-c1ccccc1` reads “inactive”; that for `CSc1ccccc1C(=O)NCc1ccc(S(N)(=O)=O)cc1`, “inactive”.
The result for `Cc1[nH]n(-c2ccccc2)c(=O)c1C=Nc1cnc2ccccc2c1` reads “inactive”; that for `O=C(COC(=O)c1ccccc1Cl)NCCC1=CCCCC1`, “inactive”.
To `CC(C)=CC1C(C(=O)Nc2ccc(Br)cn2)C1(C)C` (stereo unspecified) belongs “inactive”.
On to `O=C(NCCCN1CCOCC1)c1c(O)c2cc(Br)cc(Br)c2[nH]c1=O`, for which the call was inactive.
To `COc1ccc(C(CCNCc2ccc(OC(C)C)cc2)C(C)C)cc1` (stereo unspecified) belongs “inactive”.
To `COc1ccc(C(C)NC(=O)CCc2ccccc2)cc1` (stereo unspecified) belongs “inactive”.
In the case of `CCOC(=O)CN1NC2(CCC(C)CC2)NC1=S` (stereo unspecified), the molecule was called inactive.
The result for `COc1ccc(COC(=O)CCNC(=O)c2ccc(Cl)cc2)cc1` reads “inactive”; that for `COc1ccc(-c2[nH]ncc2CN2CCCCCCC2)c(OC)c1`, “inactive”; that for `Sc1oc(-c2ccccc2)cc1C=Nc1ccccc1`, “inactive”.
Consider `CCOC(=O)c1c(-c2ccccc2)csc1NC(=O)CCN1CCOCC1`, for which the molecule was classed as inactive.
To `CN1c2ccsc2/C(=N/Nc2ccccc2)CS1(=O)=O` belongs “inactive”; to `CCOC(=O)CNC(=O)CNC(=O)c1nn(-c2ccc(OC)c(Cl)c2)c(=O)c2ccccc12`, “inactive”.
The result for `O=C(O)c1ccccc1C(=O)NNc1ccc(F)cc1` reads “inactive”.
As for `CCOC(=O)c1ccc(NC2=CC(=O)C(=O)c3ccccc32)cc1`, the call was inactive.
To `CCOC(=O)COc1cc(O)c2c(=O)cc(-c3ccccc3)oc2c1` belongs “inactive”.
The result for `CCOC(=O)CCNC(=O)c1ccc2nc(C3CCCCC3)oc2c1` reads “inactive”; that for `O=C(Nc1ccc(Cl)cn1)C1COc2ccccc2O1` (stereo unspecified), “inactive”; that for `COC(=O)COc1ccc2cc(-c3ccc(OC)cc3)c(=O)oc2c1`, “inactive”.
Turning to `COC(=O)CN(C#N)c1nc(N(C)C)nc(N(C)C)n1`, the molecule was classed as inactive.
The result for `CC(/C=C/c1ccccc1F)=N\NC(=O)c1ccccc1` reads “inactive”; that for `Cc1ccc(NC(=S)C2=C(O)c3sccc3N(C)S2(=O)=O)cc1`, “inactive”; that for `Cc1ccc(OCC(=O)N2CCCc3ccccc32)cc1`, “inactive”.
The result for `Cc1ccc(NC(=O)CO/N=C/c2ccc(N(C)C)cc2)cc1` reads “inactive”.
For `Cc1ccc(C(=O)C=CNNC(=O)c2ccccc2)cc1`, the outcome was inactive.
To `COc1ccc(C(=O)C=CNNC(=O)c2ccc(Cl)cc2)cc1` belongs “inactive”; to `O=C(COc1ccc(F)cc1)Nc1ccc2c(c1)OCCO2`, “inactive”.
To `Cc1ccc(-n2cc(CNCCn3nc(C)cc3C)c(-c3ccc(F)cc3)n2)cc1` belongs “inactive”; to `Cc1ccc(-n2cc(CNCCc3cscn3)c(-c3ccc(F)cc3)n2)cc1`, “inactive”; to `COc1ccc(OCc2n[nH]c(=S)o2)cc1`, “inactive”.
To `Cc1cccc(NC(=O)CO/N=C/c2ccc3c(c2)OCO3)c1` belongs “inactive”.
Take `CCc1nnc(NC(=O)CN2CCN(Cc3ccc(F)cc3)CC2)s1`: the call was inactive.
The result for `COC(=O)COc1ccc2c(=O)c(-c3ccccc3)coc2c1` reads “inactive”; that for `c1ccc2cc(OCCCn3ccnc3)ccc2c1`, “inactive”; that for `C=CCc1cc(Cl)ccc1OCCCn1ccnc1`, “inactive”.
To `CCCCOc1ccc(NC(=O)CN2CCN(Cc3ccccc3)CC2)cc1` belongs “inactive”.
On to `CC(CN1CCOCC1)OC(=O)c1ccc2c(c1)OCCO2` (stereo unspecified), for which the result was inactive.
To `CC(NC(=O)OCc1ccccc1)c1ccccc1` (stereo unspecified) belongs “inactive”.
To `COc1ccc(C(=O)CCN2CCCCCC2)cc1` belongs “inactive”; to `CC(CN1CCOCC1)OC(=O)c1ccc(Br)cc1` (stereo unspecified), “inactive”; to `COc1ccc2cc(C(=O)NCc3ccccc3CN3CCCC3)ccc2c1`, “inactive”.
As for `CC(C)COc1ccc(C(=O)CCN2CCCCC2)cc1`, the molecule was called inactive.
To `Cc1ccc(NC(CC(=O)c2ccccc2)C(=O)O)cc1Cl` (stereo unspecified) belongs “inactive”; to `O=S(=O)(CCN1CCN(c2ccccn2)CC1)c1ccc(Cl)cc1Cl`, “inactive”.
Take `O=C(N[C@@H]1C[C@H]2CC[C@@H]1C2)c1ccco1`: the molecule was called inactive.
As for `Cc1ccc(NCCC(=O)c2cccs2)cc1C`, the outcome was inactive.
To `O=C(OCn1nnc2ccccc2c1=O)c1ccc(N2CCOCC2)c([N+](=O)[O-])c1` belongs “inactive”.
Take `CCOC(=O)C1=C(C)NC(=O)NC1c1ccc(-c2ccc(F)cc2)o1` (stereo unspecified): the call was inactive.
As to `CCOC(=O)c1ccc(N=C2SC(C(=O)Nc3ccc(C(=O)O)cc3)CC(=O)N2Cc2cccs2)cc1` (stereo unspecified), the molecule was called inactive.
To `O=c1oc2ccccc2nc1/C=C(\O)c1ccc(Br)cc1` belongs “inactive”; to `O=C(CCSc1ccccc1)N1CCCC1`, “inactive”; to `O=C(CCN1CCCCCC1)c1ccccc1`, “inactive”.
The result for `Cc1nnc(N/N=C/c2ccc(Br)cc2)n1N` reads “inactive”.
To `COCCSc1nnc(NC(=O)CCS(=O)(=O)Cc2ccccc2)s1` belongs “inactive”; to `CCCCOc1ccc(CSCCN)cc1Cl`, “inactive”.
Regarding `CC(=O)c1ccc(NC(=O)C(Cc2ccccc2)n2cccc2)cc1` (stereo unspecified), the result was inactive.
For the molecule `Cc1ccccc1C(=O)NNc1ccc([N+](=O)[O-])cc1`, the molecule was classed as inactive.
To `Cc1ccc(NC(=O)ON=C2CCCC2)cc1` belongs “inactive”; to `Cc1cc(C)n(-c2ccc(C(=O)Oc3ccc4c(c3)OCO4)cc2)n1`, “inactive”.
The result for `CCN(CC)CCSc1nnc2c3cc(C)ccc3n(Cc3ccccc3)c2n1` reads “inactive”.
Regarding `Cc1c(C(=O)NNC(=O)c2csc(N3CCOCC3)n2)oc2ccccc12`, the molecule was called inactive.
The result for `NC(=O)N/N=C/c1ccccc1OC(=O)c1cc2ccccc2oc1=O` reads “inactive”; that for `CCC(C)(C)NC(=O)c1ccc(Br)o1`, “inactive”; that for `O=C(Nc1ccccc1)c1ccc(Br)o1`, “inactive”.
In the case of `CC(C)(C)OC(=O)N/N=C\c1ccc(OC(=O)c2ccco2)cc1`, the molecule was classed as inactive.
With `CC1(c2nnc(-c3ccccc3)o2)CC(c2ccc(Cl)cc2)=NO1` (stereo unspecified), the molecule was called inactive.
The result for `Clc1ccc(OCCOCCN2CCc3ccccc3C2)c(Cl)c1` reads “inactive”; that for `Cc1cc(C)n(-c2ccc(C(=O)OCC(=O)Nc3cc(Cl)ccc3[N+](=O)[O-])cc2)n1`, “inactive”.
The result for `COc1ccccc1/C=C/C=N/NC(=O)c1ccncc1` reads “inactive”; that for `Cc1ccc(CN2CC(C(=O)OCc3ccccc3Cl)CC2=O)cc1` (stereo unspecified), “inactive”.
To `Cc1ccc(C(=O)COC(=O)CCc2ccc(S(=O)(=O)N3CCCCC3)cc2)cc1` belongs “inactive”; to `Cc1ccc(N2NC(=O)/C(=C/C=C/c3ccco3)C2=O)cc1C`, “inactive”; to `Cc1ccc(OCCCCn2ccnc2)c(Cl)c1`, “inactive”.
`CC1(C)Oc2ccc(NC(=O)C3COc4ccccc4O3)cc2O1` (stereo unspecified): the call was inactive.
For the molecule `O=C(Oc1ccccc1Cl)c1ccc2c(=O)n3c(nc2c1)CCC3`, the molecule was called inactive.
To `CCOc1ncccc1C(=O)OCC(=O)N1CCc2ccccc21` belongs “inactive”.
Consider `C=CCOC(=O)c1ccc(-n2cnc(C)n2)nc1`, for which the result was inactive.
The result for `O=C1CCC/C(=N/Nc2ccc(Cl)cc2)C1` reads “inactive”; that for `CCc1nnc(N/N=C/c2c(F)cccc2Cl)n1N`, “inactive”.
The result for `CCc1ccc(Cc2cnc(NC(=O)C3=NCCN3)s2)cc1` reads “inactive”.
